Experimental findings from PubChem BioAssay AID624330 (Southern Research Specialized Biocontainment Screening …, 2012) are described below.

Out of some 340,000 compounds screened, about 2,100 (0.62%) were called active.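 The calls were made as follows: active = first-screen hits whose inhibition reached a set limit at any dose in the follow-up dose series; inconclusive = inhibition above the set first-screen limit but never retested; inactive = the rest.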 Only a sample is shown. Potency and affinity values are given separately.

As a reminder, the inhibition is the drop in the measured response relative to a control, in per cent.

In this experiment the target is Rac GTPase-activating protein 1 (Homo sapiens) (UniProt Q9H0H5). Briefly: blockers of MgcRacGAP-driven Rac1 GTP hydrolysis – biochemical, ADP Hunter fluorescence, primary and confirmatory, confirmation (AID 624330).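 Also: fluorescence reports GDP produced by GAP-driven GTP hydrolysis.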 Particulars: MgcRacGAP-stimulated Rac1 GTP hydrolysis, at 30 µM, active compounds read high, GST-tagged Rac1 F28L mutant substrate.
Rac GTPase-activating protein 1 (Homo sapiens), sequence (Q9H0H5 whole entry, looked up): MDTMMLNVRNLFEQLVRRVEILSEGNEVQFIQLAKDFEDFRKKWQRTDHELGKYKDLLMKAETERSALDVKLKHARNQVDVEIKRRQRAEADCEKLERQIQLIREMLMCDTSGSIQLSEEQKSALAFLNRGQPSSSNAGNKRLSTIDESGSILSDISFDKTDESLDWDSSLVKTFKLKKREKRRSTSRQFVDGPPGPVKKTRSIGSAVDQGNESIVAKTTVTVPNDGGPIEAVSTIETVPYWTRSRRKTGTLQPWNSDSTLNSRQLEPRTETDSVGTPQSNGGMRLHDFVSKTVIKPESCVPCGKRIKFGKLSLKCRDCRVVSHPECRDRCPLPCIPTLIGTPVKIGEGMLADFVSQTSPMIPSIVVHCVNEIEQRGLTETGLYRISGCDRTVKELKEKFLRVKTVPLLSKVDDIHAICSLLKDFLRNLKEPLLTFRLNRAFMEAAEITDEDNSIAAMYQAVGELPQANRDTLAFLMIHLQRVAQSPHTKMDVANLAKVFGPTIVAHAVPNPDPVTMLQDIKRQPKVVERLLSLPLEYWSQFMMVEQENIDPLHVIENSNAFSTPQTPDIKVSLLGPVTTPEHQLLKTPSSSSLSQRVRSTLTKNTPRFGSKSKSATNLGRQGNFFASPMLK
`CCOc1ccc(/C=C2\SC(N3CCCCC3)=NC2=O)cc1`: the inhibition was 10.3% (inactive).

With `CCOC(=O)C1CCCN(C2=NC(=O)/C(=C/c3ccc(N(C)C)cc3)S2)C1` (stereo not drawn), the inhibition was 3.86% (inactive).

Take `Cc1ccsc1/C=N/NC(=O)C(O)c1ccccc1` (stereo not drawn): the inhibition was 8.51% (inactive).

With `S=C(NCc1ccco1)Nc1ccccc1`, the inhibition was 3.49% (inactive).

As to `CCN(CC)S(=O)(=O)c1cccc(NC(=O)COC(=O)c2n[nH]c(=O)c3ccccc23)c1`, the inhibition is 4.21% (inactive).

As for `COc1cc(CNc2ccc(N3CCCC3)cc2)ccc1OCc1ccccc1F`, the inhibition is 19.3% (inactive).

In the case of `COc1cccc(OC)c1C(=O)Nc1ccc(N2CCCC2)cc1`, the inhibition was 19% (inactive).

`COc1cccc(CNc2ccc(S(N)(=O)=O)cc2)c1OC`: the inhibition was -0.0267% (inactive).

For the compound `COc1cccc(CNC2CCCCCCC2)c1OC`, the inhibition was 20.3% (inactive).

`COc1cccc(CNc2ccc(F)c(Cl)c2)c1OC`: the inhibition was 6.64% (inactive).

Consider `COc1ccccc1C(=O)Nc1ccc(N2CCCCC2)cc1`, for which the inhibition was 16.2% (inactive).

As for `COc1ccc(CC(=O)Nc2cc(Cl)ccc2C(=O)O)cc1`, the inhibition is 11% (inactive).

With `O=C(CSc1nc2cc(Cl)ccc2s1)c1ccco1`, the inhibition is 9.01% (inactive).

Take `COc1ccc(N2CCN(C(=O)c3ccccc3N(C)S(=O)(=O)c3ccc(C)cc3)CC2)cc1`: the inhibition was 30.1% (inactive).

Turning to `O=C(O)c1cnc(-c2ccccc2)nc1Oc1ccccc1`, the inhibition was 4.36% (inactive).

For `Nc1nc2n(n1)C(=O)CC(c1ccccc1)N2` (stereo not drawn), the inhibition is -15.9% (inactive).

`CC(=O)Nc1ccc(S(=O)(=O)NC(C)C(=O)OCC(=O)Nc2ccc(F)cc2Cl)cc1` (stereo not drawn): the inhibition was 4.68% (inactive).

Take `COc1ccc(NC(=O)[C@H](C)NC(N)=O)cc1S(=O)(=O)Nc1cc(C)ccc1Br`: the inhibition was 9.93% (inactive).

As for `O=S(=O)(c1ccc(N2CCOCC2)c(Cl)c1)N1CCOCC1`, the inhibition is 2.67% (inactive).

Turning to `CC(=O)Nc1cc(C(F)(F)F)ccc1N1CCOCC1`, the inhibition is 2.07% (inactive).

Take `Nc1cc(Cl)ccc1N1CCOCC1`: the inhibition is 2.6% (inactive).

As for `Nc1cc(Cl)ccc1N1CCCCCC1`, the inhibition was -8.8% (inactive).

`CC1CCN(c2ccc(C(F)(F)F)cc2N)CC1`: the inhibition was 3.8% (inactive).

Regarding `Nc1cc(Cl)ccc1N1CCCCC1`, the inhibition was 1.75% (inactive).

With `O=C(CN(c1ccccc1)S(=O)(=O)c1ccc(Cl)cc1)Nc1cccnc1`, the inhibition was -2.54% (inactive).

As for `C[C@@H](OC(=O)c1[nH]cnc1C(=O)NCc1ccc(CNC(=O)OC(C)(C)C)cc1)c1ccccc1`, the inhibition was 7.47% (inactive).

In the case of `COc1ccccc1NC(=O)CCC(=O)OCC(=O)c1ccc(C)c([N+](=O)[O-])c1`, the inhibition is 4.59% (inactive).

For `Cc1ccc(NC(=O)Cc2nnc(SCC(=O)NC3=NCCS3)n2C)cc1`, the inhibition is 9.68% (inactive).
